HUVEC tox IL1B: toxic to HUVEC cells under IL-1B stimulation; HUVEC cell count loss, Hoechst imaging, IL-1B stimulated; cell count reduction, % at 2 µM; 0.41% of 94,000 active;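 active = cell count reduction more than 3 SD above the screen-wide mean, cut at about 70% in these data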;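 also: normalized per plate to untreated control cells as the no-loss baseline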
TNFa cytotox: HUVEC cytotoxicity counter-screen, TNF alpha stimulated; 0.17% of 93,000 active; HUVEC TNFalpha-stimulated, Hoechst cell count, imaging; cell count reduction, % at 2 µM; AID 848;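 active = cell count reduction exceeding the screen mean by over 5 SD, scaled to untreated wells per plate, cut at about 78% in these data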;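 also: cells counted after 24 h of TNF alpha exposure following the 1 h pretreatment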
IL1B NFkB inh: blocks IL-1B driven NFkB nuclear translocation in HUVEC cells | HUVEC IL-1B NFkB p65 nuclear translocation imaging | inhibition, % at 2 µM | 0.43% of 94,000 active | AID 796;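 active = inhibition above about 30% together with a positive call from visual inspection of the well image, limit read from the data; inconclusive = inhibition above a set limit but visual check negative; inactive = inhibition not above a set limit, visual check negative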;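 also: nuclear over cytoplasmic p65 intensity ratio measured by imaging; 0% = IL-1B stimulated DMSO wells and 100% = unstimulated DMSO wells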
IL1B NFkB pot: enhances IL-1B driven NFkB nuclear translocation. HUVEC IL-1B NFkB p65 nuclear translocation imaging. activation, % at 2 µM. 0.3% of 94,000 active. AID 819;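 active = activation above 40%, about the mean plus 3 SD, also judged a hit on visual image review; inconclusive = activation above 40% but not a hit on visual review; inactive = activation not above 40% and no visual hit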;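 also: percent activation is computed from the nuclear over cytoplasmic p65 intensity ratio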
E-sel TNF inh: blocks E-selectin expression induced by TNF alpha; HUVEC TNFa-induced E-selectin immunofluorescence, high content; inhibition, % at 2 µM; 0.71% of 120,000 active; AID 1246;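 active = inhibition above the batch mean plus 3 SD, and confirmed as a hit on visual image review, cut at about 43% in these data; inconclusive = passes the inhibition cutoff but fails visual image review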;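 also: 0% = TNF-stimulated DMSO wells and 100% = unstimulated control wells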
VCAM1 TNFa inh: reduces TNF alpha induced VCAM1 expression in HUVEC; AID 802; HUVEC TNFa-induced VCAM-1 immunofluorescence, high-content imaging; inhibition, % at 2 µM; 0.48% of 95,000 active;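 active = inhibition above the batch mean plus 3 SD, with images confirmed as a hit by eye, cut at about 37% in these data; inconclusive = inhibition above that limit but hit not confirmed in images; inactive = inhibition not above that limit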;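 also: 0% = TNF-stimulated DMSO wells and 100% = unstimulated control wells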
* = called active by the depositor; ? = inconclusive; nt = no result given. Compounds with a hit are over-represented: about 1.8% of the library has one in this group of screens.

SMILES	HUVEC tox IL1B	TNFa cytotox	IL1B NFkB inh	IL1B NFkB pot	E-sel TNF inh	VCAM1 TNFa inh
COCCNC(=O)c1ccccc1NC(=O)c1cccc([N+](=O)[O-])c1C	nt	nt	nt	nt	60.4*	nt
CC(/C=N/Nc1nc(C)cc(C)n1)=C\c1ccc(C(C)C)cc1	nt	nt	nt	nt	-2.3	nt
COc1ccc(N2CCN(C(=O)c3csc4ccccc34)CC2)cc1	-70.5	-16.6	-1.2	1.2	7.1	29.8
O=C(Cc1cccs1)NNC(=S)NC(=O)c1ccc(F)c(F)c1	nt	nt	nt	nt	76.1*	nt
CC1=C([N+](=O)[O-])C(c2cccc(Br)c2)C2=C(N1)c1ccccc1C2=O (centres undefined)	56.3	73.8	9.2	-9.2	-33.2	93.0*
CCC(C)NC(=O)CSc1nnc(-c2cc(-c3ccc(C)cc3)nc3ccccc23)n1N (centres undefined)	0.0	-17.3	-72.9	72.9*	20.2	-18.9
COC(=O)c1cccc(S(=O)(=O)N(Cc2ccco2)Cc2cc3ccc(OC)cc3[nH]c2=O)c1	3.5	61.4	10.9	-10.9	nt	87.1*
Cn1c(NC(=O)C2c3ccccc3Oc3ccccc32)cc(=O)n(C)c1=O	-22.6	64.7	-1.1	1.1	17.1	93.6*
O=C(Nc1cccc(C(=O)O)c1)/C(=C\c1ccc2c(c1)OCO2)NC(=O)c1ccc(Br)cc1	nt	nt	nt	nt	0.7	nt
O=C1CC(N(Cc2cccs2)C(=O)Nc2ccccc2)C(=O)N1c1ccc(Cl)cc1 (centres undefined)	nt	nt	nt	nt	69.8*	nt
COc1ccc(C2C(C(C)=O)=C(C)N=c3s/c(=C\c4ccc5c(c4)OCO5)c(=O)n32)c(OC)c1 (centres undefined)	94.4*	-5.4	-12.6	12.6	-27.1	8.1
CCCc1oc(C(=O)O)cc1CN1CCCC1	-0.5	-11.6	-25.1	25.1	nt	2.4
CCn1c(SCC(=O)N(C(C)C)C(C)C)nnc1-c1cc2ccccc2cc1O	6.4	10.9	-60.0	60.0*	3.3	26.4
CC1CC(C)CN(C(=O)CCNS(=O)(=O)c2cccs2)C1 (centres undefined)	nt	nt	nt	nt	4.4	nt
O=C(N/N=C/c1ccc[nH]1)c1sc2ccccc2c1Cl	-29.0	8.7	-23.3	23.3	-11.0	38.3*
COc1ccc(-c2n[nH]c(C)c2-c2ccc(Cl)cc2)c(O)c1	10.6	-18.7	-0.9	0.9	-22.4	-2.2
O=C1NC(Cc2c[nH]c3ccccc23)C(=O)N1CCOc1ccccc1 (centres undefined)	-15.2	-11.0	-20.2	20.2	-28.5	-6.7
COc1cccc(NS(=O)(=O)c2cc(C)ccc2OC)c1	35.1	-27.9	11.5	-11.5	-10.3	9.7
COc1cccc(C(=O)NCc2ccc(-c3nc4ccccc4s3)cc2)c1	-11.9	11.0	24.9	-24.9	13.1	11.0
CCn1c(CN2CCN(c3ccc(Cl)cc3)CC2)nc2ccccc21	-5.3	-19.0	-35.7	35.7	14.5	57.8*
O=C(c1ccccc1)c1nc[nH]c1C(=O)Nc1ccccc1	-2.5	-30.0	9.1	-9.1	2.3	-49.8
NCCN1CCN(CCN)CC1	-1.4	2.6	-2.9	2.9	5.1	94.4*
O=c1cc(CO)oc(CN2CCN(c3cccc(C(F)(F)F)c3)CC2)c1O	10.8	-27.3	-2.1	2.1	-0.8	0.4
CCN(CC(=O)NCc1ccccn1)S(=O)(=O)c1ccc(Cl)cc1	-6.9	78.6*	-1.6	1.6	-1.9	16.6
CSc1cccc(NC(=O)C2CCN(S(=O)(=O)c3ccc(F)cc3)CC2)c1	-25.3	-12.6	-26.8	26.8	-10.6	26.5
SMILES	HUVEC tox IL1B	TNFa cytotox	IL1B NFkB inh	IL1B NFkB pot	E-sel TNF inh	VCAM1 TNFa inh
O=C(CCN1C(=O)C2C3C=CC(C3)C2C1=O)Nc1c(F)cccc1F (centres undefined)	-21.4	93.8*	9.7	-9.7	2.2	60.1
CCCCOc1ccc(/C(N)=N/O)cc1	nt	nt	nt	nt	-44.4	nt
COc1ccc(Cc2nnc3n2N=C(c2cc4ccccc4o2)CS3)cc1OC	-12.6	12.5	-4.2	4.2	-1.1	15.5
O=C(c1ccc(Cl)cc1)N1CCCC(c2ccccc2)=N1	-53.0	0.7	1.1	-1.1	100.0*	15.8
Cc1noc(C)c1S(=O)(=O)N1CCC2(CC1)OCCO2	-27.4	94.7*	-19.1	19.1	-3.8	88.5*
CCc1ccccc1NC1=CC(=O)CC(C)(C)C1	nt	nt	nt	nt	-3.6	nt
COCCCNC(=S)N1CCC(NC(=O)c2ccco2)CC1	nt	nt	nt	nt	3.6	nt
CC(=O)Nc1nc(C)c(C(C)=O)s1	-19.3	3.8	-24.9	24.9	11.8	3.5
CN(C)c1nc(N)nc(/C(C#N)=C/C2CC3C=CC2C3)n1 (centres undefined)	-0.6	-23.1	-41.7	41.7*	nt	-5.7
COc1ccccc1NC(=O)CSc1nc2n[nH]c(C)c2c(=N)n1-c1ccccc1Cl	nt	-12.1	nt	nt	-22.9	26.3
COc1ccc(-c2cc(C)nc(SCc3cccc(C(=O)O)c3)n2)cc1	nt	nt	nt	nt	68.6*	nt
O=C(c1ccccc1)[C@H]1[C@H](c2ccccc2)[C@@]2(N=C(c3ccccc3)OC2=O)C2c3ccccc3C=NN21 (some centres undefined)	-1.4	-3.2	-10.4	10.4	14.8	8.1
COc1cccc(C(=O)COc2cccc(NC(=O)c3cccc([N+](=O)[O-])c3)c2)c1	-91.0	66.1	11.1	-11.1	19.4	48.6*
Cc1ccc(NC(=O)NNC(=O)c2ccccc2)cc1	nt	nt	nt	nt	-28.4	nt
Cc1ccc(OCC(=O)Nc2sc3c(c2C#N)CCC3)cc1	24.9	-14.1	-59.1	59.1*	-22.8	5.0
COc1ccc(C(=O)NNC2=CC(=O)CC(C)(C)C2)cc1OC	nt	nt	nt	nt	-11.4	nt
CCN1CCN(S(=O)(=O)c2ccc3ccccc3c2)CC1	3.7	8.4	-22.3	22.3	-5.8	-2.6
CC1CN(S(=O)(=O)N(C)C)CCN1S(=O)(=O)N(C)C (centres undefined)	88.0*	0.0	-1.6	1.6	-3.0	13.6
COc1ccc(-c2n[nH]c(C(F)(F)F)c2-c2cc3ccccc3o2)c(O)c1	13.6	18.3	18.1	-18.1	42.6*	-26.3
FC(F)Oc1ccc(NC(=S)NCc2ccccc2)cc1Cl	-18.5	-0.4	30.5*	-30.5	-8.4	22.4
CNS(=O)(=O)c1cccc(C(=O)OC2CCCCC2=O)c1 (centres undefined)	27.0	-5.8	-5.2	5.2	-9.1	-7.2
Cc1ccc(CNC(=O)c2ccc(CNc3c(N4CCCC4)c(=O)c3=O)cc2)cc1	-0.3	-15.8	-41.1	41.1*	8.8	-7.8
O=C(NCC1OCCc2ccccc21)c1ccco1 (centres undefined)	-2.5	16.4	-53.3	53.3*	-17.9	-1.6
CC(=O)Nc1ccccc1-c1nc2ccc(C(=O)N3CCN(c4cccc(C)c4)C(C)C3)cc2[nH]c1=O (centres undefined)	2.0	-19.0	-24.4	24.4	nt	17.3
Cc1cc(NC(=O)C2C3C=CC(C3)C2C(=O)O)no1 (centres undefined)	-44.7	100.0*	-27.0	27.0	-2.0	?
Cc1ccccc1-n1c(SCC(=O)N/N=C/c2sccc2C)nc2ccccc2c1=O	nt	nt	nt	nt	0.9	nt
CO/N=C/C(C#N)=C/c1cc(C(=O)c2ccccc2)cn1C	nt	nt	nt	nt	-28.8	nt
CC(C)CN1C(=S)SC(C)(C)C1n1oc(=O)n(-c2ccc(Cl)cc2)c1=O (centres undefined)	1.4	-2.2	-8.8	8.8	10.3	2.1
CCn1c(=O)c2cc(S(=O)(=O)NC3CCCCC3)ccc2n(CC)c1=O	15.2	5.2	-17.1	17.1	-11.4	-13.3
CCOC(=O)CSc1nc(N)cc(=O)[nH]1	11.2	-8.3	3.1	-3.1	76.6*	-10.5

Compound activity: PubChem BioAssay, Columbia University Molecular Screening Center
